According to ChEMBL document CHEMBL1961873, “Compounds: GSK PKIS; Assays: Nanosyn kinase panel” (2012):

Tests used:
[1] = biological target: Protein kinase C gamma type (Homo sapiens) (UniProt P05129); conditions: at 1 µM;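 further: each value is an averaged percent inhibition of the enzyme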
[2] = biological target: T1, Protein kinase C iota type (Homo sapiens) (UniProt P41743); conditions: at 0.1 µM
T1 sequence (whole entry): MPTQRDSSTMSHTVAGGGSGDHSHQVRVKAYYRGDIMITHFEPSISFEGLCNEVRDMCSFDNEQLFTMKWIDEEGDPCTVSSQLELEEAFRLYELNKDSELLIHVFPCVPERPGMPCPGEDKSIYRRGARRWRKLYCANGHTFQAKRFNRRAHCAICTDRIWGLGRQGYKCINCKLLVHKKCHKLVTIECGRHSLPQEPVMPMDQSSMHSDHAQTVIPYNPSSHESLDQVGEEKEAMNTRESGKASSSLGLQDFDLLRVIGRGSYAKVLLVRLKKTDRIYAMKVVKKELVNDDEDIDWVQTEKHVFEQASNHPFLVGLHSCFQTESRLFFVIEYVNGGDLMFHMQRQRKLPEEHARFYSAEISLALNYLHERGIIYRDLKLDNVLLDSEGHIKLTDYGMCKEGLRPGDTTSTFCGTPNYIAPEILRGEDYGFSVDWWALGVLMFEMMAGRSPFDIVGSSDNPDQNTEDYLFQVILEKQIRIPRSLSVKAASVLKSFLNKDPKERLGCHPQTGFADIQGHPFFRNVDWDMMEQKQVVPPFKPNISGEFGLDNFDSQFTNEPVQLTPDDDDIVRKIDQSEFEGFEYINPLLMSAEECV

[3] = biological target: T1, Protein kinase C iota type (Homo sapiens); conditions: at 1 µM
[4] = biological target: Protein kinase C theta type (Homo sapiens) (UniProt Q04759); conditions: at 0.1 µM
Sequence of Protein kinase C theta type (Homo sapiens) (Q04759 whole entry, looked up): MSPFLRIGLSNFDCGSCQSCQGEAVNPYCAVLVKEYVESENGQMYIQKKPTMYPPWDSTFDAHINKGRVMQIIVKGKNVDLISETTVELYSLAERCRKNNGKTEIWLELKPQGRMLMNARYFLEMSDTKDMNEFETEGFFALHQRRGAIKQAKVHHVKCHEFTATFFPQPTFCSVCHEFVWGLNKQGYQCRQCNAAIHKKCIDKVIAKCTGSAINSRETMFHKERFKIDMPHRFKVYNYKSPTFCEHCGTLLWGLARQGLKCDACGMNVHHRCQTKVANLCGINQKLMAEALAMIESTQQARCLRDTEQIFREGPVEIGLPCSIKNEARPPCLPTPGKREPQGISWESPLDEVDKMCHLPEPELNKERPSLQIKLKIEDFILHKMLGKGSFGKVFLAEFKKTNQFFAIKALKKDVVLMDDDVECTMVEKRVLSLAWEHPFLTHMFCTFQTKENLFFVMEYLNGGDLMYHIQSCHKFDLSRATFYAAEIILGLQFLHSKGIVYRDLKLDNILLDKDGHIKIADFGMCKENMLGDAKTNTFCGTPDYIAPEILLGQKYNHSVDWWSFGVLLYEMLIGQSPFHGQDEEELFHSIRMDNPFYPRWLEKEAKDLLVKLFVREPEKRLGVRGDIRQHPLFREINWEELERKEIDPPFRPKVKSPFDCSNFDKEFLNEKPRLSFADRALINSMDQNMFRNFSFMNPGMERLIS

[5] = biological target: Protein kinase C theta type (Homo sapiens) (UniProt Q04759); conditions: at 1 µM
[6] = biological target: Protein kinase C beta type (Homo sapiens) (UniProt P05771); conditions: at 0.1 µM
Sequence of Protein kinase C beta type (Homo sapiens) (P05771 2-671 limits assumed): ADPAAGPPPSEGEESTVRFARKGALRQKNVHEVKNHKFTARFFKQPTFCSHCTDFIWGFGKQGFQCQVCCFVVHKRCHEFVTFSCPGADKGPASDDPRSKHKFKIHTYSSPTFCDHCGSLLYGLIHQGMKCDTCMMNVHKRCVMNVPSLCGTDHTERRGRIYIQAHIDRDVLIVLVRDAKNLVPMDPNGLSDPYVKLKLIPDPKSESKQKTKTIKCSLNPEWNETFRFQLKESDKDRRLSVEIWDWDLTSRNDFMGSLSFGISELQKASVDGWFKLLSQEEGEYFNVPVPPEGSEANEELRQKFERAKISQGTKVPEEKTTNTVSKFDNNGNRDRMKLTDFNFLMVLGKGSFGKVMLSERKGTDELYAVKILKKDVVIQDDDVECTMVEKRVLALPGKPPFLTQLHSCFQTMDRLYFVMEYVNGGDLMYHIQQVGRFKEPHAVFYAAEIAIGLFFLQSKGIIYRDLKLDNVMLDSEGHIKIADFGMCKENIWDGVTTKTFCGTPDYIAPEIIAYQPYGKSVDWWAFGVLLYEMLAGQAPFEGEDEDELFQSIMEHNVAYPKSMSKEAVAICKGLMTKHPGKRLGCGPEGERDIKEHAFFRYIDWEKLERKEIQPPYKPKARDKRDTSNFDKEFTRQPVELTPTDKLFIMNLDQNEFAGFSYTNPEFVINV

[7] = biological target: Protein kinase C beta type (Homo sapiens) (UniProt P05771); conditions: at 1 µM
[8] = biological target: T2, Serine/threonine-protein kinase D1 (Homo sapiens) (UniProt Q15139); conditions: at 0.1 µM
T2 sequence (whole entry): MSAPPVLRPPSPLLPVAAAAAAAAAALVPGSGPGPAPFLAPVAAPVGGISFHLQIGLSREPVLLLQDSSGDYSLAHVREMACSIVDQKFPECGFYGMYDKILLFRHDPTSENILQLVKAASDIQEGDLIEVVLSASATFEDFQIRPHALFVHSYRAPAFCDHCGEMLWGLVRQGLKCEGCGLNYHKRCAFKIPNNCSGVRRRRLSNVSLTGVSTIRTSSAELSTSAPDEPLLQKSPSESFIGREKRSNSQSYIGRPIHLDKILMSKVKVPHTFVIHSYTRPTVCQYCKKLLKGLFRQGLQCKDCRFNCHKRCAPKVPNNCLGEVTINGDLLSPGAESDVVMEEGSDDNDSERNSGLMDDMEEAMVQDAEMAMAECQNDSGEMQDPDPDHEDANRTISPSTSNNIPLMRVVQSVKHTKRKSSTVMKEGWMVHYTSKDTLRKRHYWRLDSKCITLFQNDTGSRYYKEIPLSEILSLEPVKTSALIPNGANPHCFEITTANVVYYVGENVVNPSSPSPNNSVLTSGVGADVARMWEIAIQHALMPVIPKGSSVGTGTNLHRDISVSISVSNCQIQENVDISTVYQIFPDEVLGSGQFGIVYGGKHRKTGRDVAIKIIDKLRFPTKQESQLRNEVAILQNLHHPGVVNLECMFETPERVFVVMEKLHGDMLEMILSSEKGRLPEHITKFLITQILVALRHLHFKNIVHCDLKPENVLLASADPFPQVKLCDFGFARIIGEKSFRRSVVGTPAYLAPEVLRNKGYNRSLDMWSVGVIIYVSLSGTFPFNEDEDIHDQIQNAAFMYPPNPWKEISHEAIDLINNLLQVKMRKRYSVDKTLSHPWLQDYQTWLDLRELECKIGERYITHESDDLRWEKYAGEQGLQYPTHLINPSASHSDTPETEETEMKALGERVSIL

[9] = biological target: T2, Serine/threonine-protein kinase D1 (Homo sapiens); conditions: at 1 µM
[10] = biological target: T3, Serine/threonine-protein kinase D2 (Homo sapiens) (UniProt Q9BZL6); conditions: at 0.1 µM
T3 sequence (whole entry): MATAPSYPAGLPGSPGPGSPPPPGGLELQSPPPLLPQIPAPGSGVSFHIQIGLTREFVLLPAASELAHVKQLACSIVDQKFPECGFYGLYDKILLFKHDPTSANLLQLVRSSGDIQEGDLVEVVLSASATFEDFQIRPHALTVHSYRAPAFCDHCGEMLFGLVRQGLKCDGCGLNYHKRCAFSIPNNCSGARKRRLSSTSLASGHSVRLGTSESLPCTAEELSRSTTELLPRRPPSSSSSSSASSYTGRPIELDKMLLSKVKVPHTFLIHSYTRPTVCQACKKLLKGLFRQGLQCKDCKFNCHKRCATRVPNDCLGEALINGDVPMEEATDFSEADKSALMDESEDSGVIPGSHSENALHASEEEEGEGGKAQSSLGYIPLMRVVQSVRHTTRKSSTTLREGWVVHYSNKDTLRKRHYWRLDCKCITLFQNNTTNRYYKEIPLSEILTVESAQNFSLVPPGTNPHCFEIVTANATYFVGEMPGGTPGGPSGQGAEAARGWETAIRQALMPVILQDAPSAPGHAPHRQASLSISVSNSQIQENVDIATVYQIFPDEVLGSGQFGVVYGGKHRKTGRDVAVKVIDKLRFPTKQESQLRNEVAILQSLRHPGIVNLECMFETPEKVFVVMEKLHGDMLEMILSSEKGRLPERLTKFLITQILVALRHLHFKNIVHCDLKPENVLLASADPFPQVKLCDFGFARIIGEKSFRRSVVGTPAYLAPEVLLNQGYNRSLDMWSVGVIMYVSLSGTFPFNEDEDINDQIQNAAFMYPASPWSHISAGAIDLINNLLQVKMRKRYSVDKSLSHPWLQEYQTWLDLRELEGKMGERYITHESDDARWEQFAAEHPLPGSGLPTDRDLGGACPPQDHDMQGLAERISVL

[11] = biological target: T3, Serine/threonine-protein kinase D2 (Homo sapiens); conditions: at 1 µM
[12] = biological target: T4, Serine/threonine-protein kinase D3 (Homo sapiens) (UniProt O94806); conditions: at 0.1 µM
T4 sequence (whole entry): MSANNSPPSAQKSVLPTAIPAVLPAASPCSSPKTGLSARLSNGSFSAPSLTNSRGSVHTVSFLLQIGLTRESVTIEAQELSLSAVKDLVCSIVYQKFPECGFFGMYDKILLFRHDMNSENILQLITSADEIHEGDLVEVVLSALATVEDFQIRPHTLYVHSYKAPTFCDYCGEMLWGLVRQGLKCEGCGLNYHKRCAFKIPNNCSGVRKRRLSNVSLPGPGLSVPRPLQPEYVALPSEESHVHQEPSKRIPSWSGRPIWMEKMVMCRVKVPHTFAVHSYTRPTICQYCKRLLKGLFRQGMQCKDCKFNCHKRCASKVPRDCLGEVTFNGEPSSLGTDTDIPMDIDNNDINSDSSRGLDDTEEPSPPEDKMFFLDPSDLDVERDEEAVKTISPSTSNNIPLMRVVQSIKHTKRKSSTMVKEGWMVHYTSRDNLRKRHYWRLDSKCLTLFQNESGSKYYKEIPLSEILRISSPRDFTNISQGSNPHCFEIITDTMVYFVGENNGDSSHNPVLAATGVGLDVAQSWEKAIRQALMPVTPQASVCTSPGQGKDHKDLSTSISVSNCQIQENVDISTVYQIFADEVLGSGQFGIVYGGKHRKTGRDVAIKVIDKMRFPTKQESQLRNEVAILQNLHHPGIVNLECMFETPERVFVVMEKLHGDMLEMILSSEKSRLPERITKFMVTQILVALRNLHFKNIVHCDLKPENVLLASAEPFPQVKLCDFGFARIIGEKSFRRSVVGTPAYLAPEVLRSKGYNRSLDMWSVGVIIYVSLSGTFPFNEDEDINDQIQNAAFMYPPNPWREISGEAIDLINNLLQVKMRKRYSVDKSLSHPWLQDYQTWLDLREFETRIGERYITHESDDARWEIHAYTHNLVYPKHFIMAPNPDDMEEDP

[13] = biological target: T4, Serine/threonine-protein kinase D3 (Homo sapiens); conditions: at 1 µM
[14] = biological target: T5, cGMP-dependent protein kinase 1 (Homo sapiens) (UniProt Q13976); conditions: at 0.1 µM
T5 sequence (whole entry): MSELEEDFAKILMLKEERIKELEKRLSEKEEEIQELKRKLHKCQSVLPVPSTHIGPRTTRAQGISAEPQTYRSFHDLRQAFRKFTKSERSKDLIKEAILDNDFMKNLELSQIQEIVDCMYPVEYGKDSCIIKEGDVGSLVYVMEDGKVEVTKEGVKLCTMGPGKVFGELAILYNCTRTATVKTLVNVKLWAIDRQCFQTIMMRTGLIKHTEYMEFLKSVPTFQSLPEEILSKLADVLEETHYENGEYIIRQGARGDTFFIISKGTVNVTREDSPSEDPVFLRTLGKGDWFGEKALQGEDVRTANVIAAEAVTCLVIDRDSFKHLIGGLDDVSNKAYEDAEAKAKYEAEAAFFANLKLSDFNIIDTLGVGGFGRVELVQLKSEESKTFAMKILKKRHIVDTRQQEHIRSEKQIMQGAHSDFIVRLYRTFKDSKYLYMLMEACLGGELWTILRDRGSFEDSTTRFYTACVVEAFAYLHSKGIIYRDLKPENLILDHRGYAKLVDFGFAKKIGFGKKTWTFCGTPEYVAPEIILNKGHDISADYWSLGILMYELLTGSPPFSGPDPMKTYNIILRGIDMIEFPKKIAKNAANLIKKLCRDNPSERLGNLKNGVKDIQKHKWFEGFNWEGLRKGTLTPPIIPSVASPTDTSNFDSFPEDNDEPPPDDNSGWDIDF

[15] = biological target: T5, cGMP-dependent protein kinase 1 (Homo sapiens); conditions: at 1 µM
[16] = biological target: T6, cGMP-dependent protein kinase 2 (Homo sapiens) (UniProt Q13237); conditions: at 0.1 µM
T6 sequence (whole entry): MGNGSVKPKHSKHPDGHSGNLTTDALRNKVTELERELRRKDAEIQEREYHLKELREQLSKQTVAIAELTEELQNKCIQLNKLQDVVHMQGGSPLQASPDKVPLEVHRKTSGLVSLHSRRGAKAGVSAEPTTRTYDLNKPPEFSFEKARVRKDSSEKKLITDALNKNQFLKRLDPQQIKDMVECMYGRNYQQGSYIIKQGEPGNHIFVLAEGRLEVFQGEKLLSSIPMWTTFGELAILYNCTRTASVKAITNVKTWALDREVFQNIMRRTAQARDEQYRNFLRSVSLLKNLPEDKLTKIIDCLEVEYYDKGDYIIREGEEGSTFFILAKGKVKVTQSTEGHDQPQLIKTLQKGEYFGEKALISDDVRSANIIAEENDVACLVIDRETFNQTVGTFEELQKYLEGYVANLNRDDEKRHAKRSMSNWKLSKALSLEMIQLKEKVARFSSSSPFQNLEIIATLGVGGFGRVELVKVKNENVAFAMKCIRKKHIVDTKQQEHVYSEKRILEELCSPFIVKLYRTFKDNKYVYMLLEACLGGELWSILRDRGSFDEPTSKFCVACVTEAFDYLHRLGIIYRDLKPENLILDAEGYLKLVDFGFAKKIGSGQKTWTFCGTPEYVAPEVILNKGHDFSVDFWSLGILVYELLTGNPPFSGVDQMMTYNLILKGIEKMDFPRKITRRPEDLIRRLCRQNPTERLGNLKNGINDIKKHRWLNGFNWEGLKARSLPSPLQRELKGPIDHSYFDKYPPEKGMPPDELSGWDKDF

[17] = biological target: T6, cGMP-dependent protein kinase 2 (Homo sapiens); conditions: at 1 µM
[18] = biological target: T7, cAMP-dependent protein kinase catalytic subunit PRKX (Homo sapiens) (UniProt P51817); conditions: at 0.1 µM
T7 sequence (whole entry): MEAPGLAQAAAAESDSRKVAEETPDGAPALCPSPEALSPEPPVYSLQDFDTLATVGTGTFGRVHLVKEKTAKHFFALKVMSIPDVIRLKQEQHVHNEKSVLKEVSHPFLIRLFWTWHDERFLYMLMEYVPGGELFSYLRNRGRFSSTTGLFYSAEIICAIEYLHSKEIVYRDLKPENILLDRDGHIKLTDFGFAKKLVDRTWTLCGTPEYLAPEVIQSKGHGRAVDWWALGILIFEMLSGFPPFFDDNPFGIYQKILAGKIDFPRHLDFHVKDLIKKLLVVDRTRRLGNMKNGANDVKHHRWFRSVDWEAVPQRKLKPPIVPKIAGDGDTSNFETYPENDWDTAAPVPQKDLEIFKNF

[19] = biological target: T7, cAMP-dependent protein kinase catalytic subunit PRKX (Homo sapiens); conditions: at 1 µM
[20] = biological target: Rho-associated protein kinase 1 (Homo sapiens) (UniProt Q13464); conditions: at 0.1 µM;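 further: values are mean percent inhibition of ROCK1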
Sequence of Rho-associated protein kinase 1 (Homo sapiens) (Q13464 2-1354 limits assumed): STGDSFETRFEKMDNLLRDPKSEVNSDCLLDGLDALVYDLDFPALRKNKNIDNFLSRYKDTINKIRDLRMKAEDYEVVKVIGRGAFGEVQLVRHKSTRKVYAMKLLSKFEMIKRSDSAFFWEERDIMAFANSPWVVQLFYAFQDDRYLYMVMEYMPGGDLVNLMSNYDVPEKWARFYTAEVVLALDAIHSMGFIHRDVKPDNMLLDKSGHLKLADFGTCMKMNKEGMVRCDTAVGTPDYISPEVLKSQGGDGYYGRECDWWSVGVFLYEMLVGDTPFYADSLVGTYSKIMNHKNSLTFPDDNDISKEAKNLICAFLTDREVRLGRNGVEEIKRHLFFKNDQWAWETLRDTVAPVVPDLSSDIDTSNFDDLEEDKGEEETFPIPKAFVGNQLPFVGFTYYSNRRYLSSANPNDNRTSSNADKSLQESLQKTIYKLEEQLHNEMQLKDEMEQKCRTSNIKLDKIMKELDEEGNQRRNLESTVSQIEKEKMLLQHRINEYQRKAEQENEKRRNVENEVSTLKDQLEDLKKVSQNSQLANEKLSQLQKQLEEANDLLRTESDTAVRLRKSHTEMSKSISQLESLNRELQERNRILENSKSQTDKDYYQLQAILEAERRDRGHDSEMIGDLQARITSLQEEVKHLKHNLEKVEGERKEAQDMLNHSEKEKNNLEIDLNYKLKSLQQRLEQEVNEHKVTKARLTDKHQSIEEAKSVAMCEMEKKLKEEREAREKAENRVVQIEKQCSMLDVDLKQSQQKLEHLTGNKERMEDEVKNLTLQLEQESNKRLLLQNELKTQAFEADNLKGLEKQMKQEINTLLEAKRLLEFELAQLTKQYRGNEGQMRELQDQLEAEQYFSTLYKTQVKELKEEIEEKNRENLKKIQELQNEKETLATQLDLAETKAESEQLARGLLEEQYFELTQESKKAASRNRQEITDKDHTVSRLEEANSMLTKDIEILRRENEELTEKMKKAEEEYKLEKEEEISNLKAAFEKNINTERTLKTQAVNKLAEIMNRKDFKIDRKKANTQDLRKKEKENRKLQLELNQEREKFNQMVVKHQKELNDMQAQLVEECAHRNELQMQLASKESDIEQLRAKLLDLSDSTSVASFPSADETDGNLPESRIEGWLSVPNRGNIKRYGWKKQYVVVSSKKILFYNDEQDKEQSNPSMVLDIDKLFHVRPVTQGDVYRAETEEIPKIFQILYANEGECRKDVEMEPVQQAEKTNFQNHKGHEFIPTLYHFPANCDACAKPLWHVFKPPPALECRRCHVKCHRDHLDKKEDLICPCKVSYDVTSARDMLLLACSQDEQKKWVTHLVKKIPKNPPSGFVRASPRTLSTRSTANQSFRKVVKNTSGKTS

For `NC(=O)c1cc(-c2ccncc2)cc(-c2ccccc2)c1N`, the inhibition [1] was 4.29%, the inhibition [2] was 2.83% and the inhibition [3] was 4.85%. For the same molecule, the inhibition [4] was 2.27%, the inhibition [5] was 4.49% and the inhibition [6] was 1.9%. For the same molecule, the inhibition [7] was 2.02%, the inhibition [8] was 4.07% and the inhibition [9] was 6.39%. The inhibition [10] was 5.01%, the inhibition [11] was 5.63% and the inhibition [12] was 5.86%. For the same molecule, the inhibition [13] was 6.16%, the inhibition [14] was 3.61% and the inhibition [15] was 8.21%. The inhibition [16] was 2.71%, the inhibition [17] was 5.42% and the inhibition [18] was 1.92%. For the same molecule, the inhibition [19] was 2.61% and the inhibition [20] was 1.71%.
`N#Cc1ccc(Oc2nccc(-c3c(-c4ccc(F)cc4)ncn3C3CCNCC3)n2)cc1` showed an inhibition [1] of 4.11%, an inhibition [2] of 2.09% and an inhibition [3] of 2.63%. It also gave an inhibition [4] of 2.28%, an inhibition [5] of 3.89% and an inhibition [6] of 0.99%. For the same molecule, the inhibition [7] was 3.08%, the inhibition [8] was 5.51% and the inhibition [9] was 8.1%. It also gave an inhibition [10] of 4.63%, an inhibition [11] of 5.05% and an inhibition [12] of 5.58%. The inhibition [13] was 5.89%, the inhibition [14] was 2.79% and the inhibition [15] was 2.48%. The inhibition [16] was 2.19%, the inhibition [17] was 2.92% and the inhibition [18] was 1.03%. It also gave an inhibition [19] of 2.01% and an inhibition [20] of 2.51%.
